# From PubChem
# Pf growth 48h = P. falciparum growth inhibition at 48 hours (one generation) | P. falciparum luciferase growth in erythrocytes, 48 h | Potency, µM (top dose mostly 28.7 µM), for inactives: top-dose activity change, negative = inhibition, most hits filed as inhibitors | actives 5.9% (n = 310,000) | AID 504832; note: potency is the fitted concentration of half-maximal effect; % is set by controls: 0 for no effect and ±100 for the full control effect
#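 In quantitative HTS format, infected erythrocytes bearing luciferase-reporter parasites were treated for a single generation at 37 C. Luminescence after adding detection reagent served as the growth measure.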
# NS1 inh = blocks influenza NS1 protein function; actives 0.4% (n = 270,000); Potency, µM (top dose mostly 46.1 µM), inactives show at the top dose activity, positive = more growth; calls by dose curve; note: potency is the fitted concentration of half-maximal effect; actives are rising curves; nearly all actives have a fitted effect of over 50% in size
#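 A cell-based growth assay was used: compounds that relieve NS1-induced slow growth of budding yeast raise OD600. Assay medium was yeast nitrogen base with ammonium sulphate and -URA supplement, pH 6.0, with 2% galactose.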
# Cycloheximide cs = counter-screen hit for Shiga toxin inhibitors, cycloheximide; cell reporter, cycloheximide protein synthesis inhibition counterscreen; max response, %; actives 12% (n = 300,000); AID 2314; in the data active = max response mostly above about 13%, no sharp cut-off; inactive = mostly below about 14%; note: read at 38.3 µM for the half of the compounds with a filed dose; 0% is about no effect
# Shiga toxin inh = blocks Shiga toxin action in Vero cells | inhibition, % at 38.7 µM | actives 9.2% (n = 290,000) | Vero cells, Shiga toxin protein synthesis inhibition reporter; in the data active = inhibition mostly above about 28%, no sharp cut-off; inactive = mostly below about 43%; note: 0% is about no effect
# Pf growth 96h = P. falciparum growth inhibition at 96 hours | P. falciparum luciferase reporter growth, 96 h | Potency, µM (top dose mostly 28.7 µM), for inactives: at the highest dose activity change, negative = inhibition, usual class: inhibitors | actives 6.9% (n = 320,000) | AID 504834; note: potency is the fitted concentration of half-maximal effect; % is set by controls: 0 for no effect and ±100 for the full control effect
#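 P. falciparum expressing integrated firefly luciferase grown in erythrocytes (2% hematocrit, 0.05% parasitemia final) with compounds for 96 hours at 37 C, 5% CO2. Growth inhibition read as loss of luminescence after adding luciferase detection reagent.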
# An asterisk follows results filed as active; i = inactive; ? = inconclusive; · = not tested or not shown; [ ] = remark or other dose. Compounds with a hit are over-represented: about 21% of the library has one in this group of screens. Unless noted, calls come from the whole dose curve; as a rule, active = well fitted inhibition curve with a large enough effect; inconclusive = small, poorly fitted or top-dose-only effect, or another doubt; inactive = no such curve, though single readings can be large or run the other way.
SMILES,Pf growth 48h,NS1 inh,Cycloheximide cs,Shiga toxin inh,Pf growth 96h
CC(C1CCN(Cc2nc(C3CC3)no2)CC1)N1CCOCC1 (stereo unspecified),7.5%,-0.3%,-2.2,-21.0,13.1µM*
CCN1C(=C2C(=O)c3ccccc3C2=O)C=Cc2ccccc21,·,-5.5%,24.6*,38.9*,9.2%
O=C(Cn1cc([N+](=O)[O-])cn1)NC1CCCCCC1,26.9%,2.2%,-3.2,-13.3,47.8%
O=[N+]([O-])c1nn(-c2ccc3c(c2)OCCO3)n(O)c1=NCc1ccc(F)cc1Cl,339.3%,·,49.6*,131.0*,18.5%
CC(C)(C)CC(C)(C)c1ccc(O)c(-n2nc3ccccc3n2)c1,?,·,·,·,1.0%
O=C(N/N=C/c1c[nH]c2ccccc12)c1ccccc1Cl,30.1%,3.6%,25.9*,55.5,44.1%
COc1ccc(-c2cn3cc([N+](=O)[O-])ccc3n2)cc1OC,289.0%,·,41.3*,80.3*,470.7%
COc1ccc(C2=CC(=O)OC(C)(c3ccccc3)O2)cc1 (stereo unspecified),11.7µM*,-7.1%,1.9,24.2,95.7%
COc1ccc(C(=S)N2CCOCC2)cc1OS(=O)(=O)c1ccc(Br)cc1,0.5%,-2.7%,-1.7,-10.2,6.8%
CC(C)(C)C(=O)Nc1sc2c(c1C#N)CCC2,-0.3%,0.3%,1.0,-8.8,5.1%
CC1(C)OC(=O)C(=CNc2ccccc2)C(=O)O1,2.2%,-13.8%,16.0,26.5,i
COc1cc(C(=O)Nc2ccc(C(C)=O)cc2)c(Br)c(OC)c1OC,59.8%,12.4%,41.8*,70.1*,82.2%
Cc1cc(NS(=O)(=O)c2ccc(NC(=O)COc3ccccc3C(C)(C)C)cc2)no1,-17.3%,?,13.2,-5.7,10.4µM*
CCOC(=O)N1CCN(Cc2nc(C3CC3)no2)CC1,64.9%,6.0%,-1.8,27.6,15.3%
Cc1ccc(/C=N/N=C/c2ccc(C)cc2)cc1,?,1.8%,36.5*,74.3*,?
Cc1ccc2nc(C)n(-c3ccc(F)cc3)c(=O)c2c1,15.5%,1.5%,2.8,21.4,-9.5%
O=P(COc1ccccc1)(c1ccccc1)c1ccccc1,?,?,-1.0,-10.8,?
Cc1ccc2sc(NNC(=O)c3cc(-c4cccs4)nc4ccccc34)nc2c1C,?,-7.5%,-1.7,-7.1,10.4µM*
Clc1ccccc1CSc1nncn1NC/C=C/c1ccccc1,5.7%,-32.7%,1.4,-5.4,26.8%
O=C(NN=C1CCCCCC1)c1ccncc1,21.0%,-5.4%,15.8,2.7,?
N#CC1=C(N)Oc2cc(O)ccc2C1c1cccnc1 (stereo unspecified),5.7%,·,-3.0,-0.2,-9.2%
O=S(=O)(NCCNc1ncc(C(F)(F)F)cc1Cl)C(F)(F)F,5.7%,-89.8%,27.4,57.0*,31.1%
CN(Cc1cnccn1)Cc1cn(Cc2ccccc2)nc1-c1ccc2c(c1)OCO2,?,3.6%,7.8,17.5,?
Cc1ccc(S(=O)(=O)NCCC(=O)Nc2ccc(C)cc2C(=O)c2ccccc2)cc1,-29.3%,-1.1%,-8.0,-5.8,-81.2%
CC(N)COC(=O)C(CCCCN)NC(=O)Cc1c(-c2ccc3ccccc3c2)[nH]c2c1ccc1ccccc12 (stereo unspecified),·,·,-6.1,14.5,·
CSCCC(NC(=O)c1ccccc1Cl)C(=O)Nc1cccc(S(=O)(=O)N2CCCC2)c1 (stereo unspecified),11.7µM*,·,·,·,?
Nc1ncn(C2C[C@H](O)[C@@H](CO)O2)c(=O)n1 (stereo partly specified),-3.4%,·,·,·,-10.6%
O=C(Nc1ccc2ccccc2n1)c1ccc(Cl)cc1,-11.6%,-1.4%,49.7*,67.3*,241.0%
Cc1cc(F)ccc1NC(=O)c1cc(S(=O)(=O)N2CCc3ccccc32)cn1C,?,10.8%,1.1,1.2,10.4µM*
O=C(O)[C@@H](O)[C@@H](O)[C@H](O)C(=O)CO,-0.6%,-1.7%,·,·,11.7%
